In PubChem BioAssay (NCATS):
Values joined by “and” are separate entries in the source; they are usually repeats but may differ in a detail not shown here. Equal entries are not always repeated. Records with an inconclusive call do not appear. Active and inactive are the calls of the source. Unless noted, calls follow the shape of the dose curve; as a rule, active = well fitted curve in the direction sought with a large enough effect; inconclusive = small, poorly fitted or top-dose-only effect, or another doubt; inactive = no such curve, though single readings can be large; an effect the other way counts as inactive or inconclusive.

Experiments:
[1] = Stat Signaling Pathway (AID 446; active = well fitted curve in either direction with a large enough effect, not every such curve was filed as active;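 also: ME-180 cervical cancer cells given 40 pM IL-6 alongside compound; SIE-controlled beta-lactamase reporter measured as 460/530 nm FRET emission ratio; % is scaled to controls: 0 for no effect and ±100 for the full control effect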)
In short: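 Screening format detects activators and inhibitors alike: ME-180 SIE-bla cells stimulated at 40 pM IL-6 for 5 hrs with compound, then dual-emission beta-lactamase read at 405 nm excitation.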

[2] = target: Glucocorticoid receptor (Homo sapiens) (UniProt P04150); test: GR-GFP Redistribution (AID 450;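 active = compounds whose dose series gives a full or clear partial fitted curve of increased nuclear translocation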; also: potency is read from the fitted curve at half-maximal effect); details: U2OS GR-GFP nuclear translocation, laser cytometry, 2 h
Chain of Glucocorticoid receptor (Homo sapiens) (P04150 whole entry, looked up, the tested form may be a part): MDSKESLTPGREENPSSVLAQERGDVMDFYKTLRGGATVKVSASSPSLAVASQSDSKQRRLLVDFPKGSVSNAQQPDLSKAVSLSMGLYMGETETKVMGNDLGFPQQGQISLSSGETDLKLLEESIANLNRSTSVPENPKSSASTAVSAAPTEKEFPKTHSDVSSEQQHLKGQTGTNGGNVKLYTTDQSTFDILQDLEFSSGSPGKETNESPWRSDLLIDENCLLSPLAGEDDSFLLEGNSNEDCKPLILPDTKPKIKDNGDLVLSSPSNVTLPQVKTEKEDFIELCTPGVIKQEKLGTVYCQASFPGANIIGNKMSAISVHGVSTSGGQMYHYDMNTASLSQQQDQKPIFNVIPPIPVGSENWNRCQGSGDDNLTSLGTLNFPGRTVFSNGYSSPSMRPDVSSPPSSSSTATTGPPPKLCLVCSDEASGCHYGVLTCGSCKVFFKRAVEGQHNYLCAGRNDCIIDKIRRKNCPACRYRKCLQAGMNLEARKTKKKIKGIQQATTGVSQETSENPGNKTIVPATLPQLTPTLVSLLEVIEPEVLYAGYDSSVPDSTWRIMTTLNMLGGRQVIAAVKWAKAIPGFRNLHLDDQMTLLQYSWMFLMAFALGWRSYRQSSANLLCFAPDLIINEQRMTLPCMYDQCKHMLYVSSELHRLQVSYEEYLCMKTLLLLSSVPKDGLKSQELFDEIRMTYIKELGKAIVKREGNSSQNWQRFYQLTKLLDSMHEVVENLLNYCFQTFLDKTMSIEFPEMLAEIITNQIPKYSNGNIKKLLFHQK

[3] = target: Glucocorticoid receptor (Homo sapiens) (UniProt P04150); test: GR-EFC Redistribution (AID 451; calls by dose curve; also: potency is read from the fitted curve at half-maximal effect); details: CHO-K1 GR-EFC translocation, beta-gal luminescence, 2 h
In short: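 CHO-K1 cells stably expressing nuclear-localized β-gal enzyme acceptor and GR fused C-terminally to the enzyme donor fragment; ligand-driven nuclear translocation restores β-gal by complementation. Compounds titrated up to 46 uM final, 2 h at 37 °C; luminescence read.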

[4] = target: Mitogen-activated protein kinase 10 (Mus musculus) (UniProt Q61831); test: JNK3 AlphaScreen Assay (AID 530; active = well fitted curve in either direction with a large enough effect, not every such curve was filed as active;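 also: kinase came from lysate of stimulated human HepG2 cells; signal reports phosphorylation of biotinylated GST-cJun 1-79 at Ser73 with 10 µM ATP; series mostly up to about 57 µM; % is scaled to controls: 0 for no effect and ±100 for the full control effect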)
In short: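 Inhibitors reduce antibody binding to phosphorylated biotin-cJun, lowering AlphaScreen luminescence. Lysates from HepG2 cells pre-activated by IL-1beta plus TNF-alpha supplied JNK3; compounds were titrated.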

[5] = Cell Viability - N2a (AID 540);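 also: plate controls were DMSO alone for no effect and tamoxifen control for full effect; nearly all actives have a fitted effect of over 45% in size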
In short: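 Luminescent ATP signal (CellTiter-Glo, 20 min at room temperature) served as the viability read-out after N2a cells were treated with compounds for 40 hours at 37 °C. Concentration-response data were fitted to the Hill equation for AC50.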

[6] = Cell Viability - NIH 3T3 (AID 541); also: nearly all actives have a fitted effect of over 25% in size; also: potency is read from the fitted curve at half-maximal effect
In short: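 Luminescent ATP signal (CellTiter-Glo) served as the viability read-out after NIH 3T3 cells were exposed to compounds over a concentration range for 40 hr at 37 °C. Hill-equation modelling of concentration-response data gave AC50.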

[7] = Cell Viability - HUV-EC-C (AID 542); also: % is scaled to controls: 0 for no effect and ±100 for the full control effect; nearly all actives have a fitted effect of over 35% in size
In short: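 qHTS cytotoxicity: HUV-EC-C, 1000 cells/well, 5 hr settle, compound 40 hr 37 °C, CellTiter-Glo, luminescence. AC50 via Hill equation.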

[8] = Cell Viability - H-4-II-E (AID 543); also: % is scaled to controls: 0 for no effect and ±100 for the full control effect; nearly all actives have a fitted effect of over 35% in size
In short: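 Luminescent ATP signal (CellTiter-Glo) served as the viability read-out, with cytotoxicity seen as a concentration-dependent ATP drop. Cells were treated for 40 hours in complete medium. AC50 values derive from Hill-equation modelling.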

[9] = Cell Viability - SH-SY5Y (AID 544);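 also: 0% = DMSO alone and -100% = 100 µM tamoxifen; nearly all actives have a fitted effect of over 55% in size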
In short: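 Luminescent ATP read-out (CellTiter-Glo) measures loss of viable SH-SY5Y neuroblastoma cells after 40 hr compound exposure at 37 °C. AC50 values derive from standard Hill modelling of qHTS concentration-response data.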

[10] = Cell Viability - Renal Proximal Tubule (AID 545);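 also: 0% = DMSO only and -100% = 100 µM tamoxifen; nearly all actives have a fitted effect of over 40% in size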
In short: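 Rat kidney proximal tubule cells, freshly isolated; 1000 cells/well, 5 hr settle, compound 40 hr 37 °C. CellTiter-Glo 20 min RT, luminescence read. AC50 by standard Hill fit.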

Cc1ccccc1CN1C2=NCCN2C(=O)C2=C1CCN(Cc1ccccc1)C2
inactive: outcome [1] | Potency [2] > 46 µM | Potency [3] > 9.22 µM | activity change, negative = inhibition [4] -0.448% [at 11.4 µM]

Cc1ccc(N)cc1O
inactive: outcome [4] | outcome [5] | Potency [6] | outcome [7] | outcome [8] | outcome [9] | outcome [10]

Nc1ccccc1N
active: Potency [6] 6.31 µM
inactive: outcome [4] | outcome [5] | outcome [7]

COc1ccc2c(OC)c3ccoc3nc2c1OC
inactive: outcome [1] | Potency [2] > 20.6 µM and > 46 µM | Potency [3] > 20.6 µM and > 46 µM | outcome [4]

CC[C@]1(O)CC2CN(CCc3c([nH]c4ccccc34)[C@@](C(=O)OC)(c3cc4c(cc3OC)N(C=O)[C@H]3[C@@](O)(C(=O)OC)[C@H](OC(C)=O)[C@]5(CC)C=CCN6CC[C@]43[C@@H]65)C2)C1 (stereo partly specified)
inactive: outcome [1] | Potency [2] > 20.6 µM

CC(=O)O[C@@H]1CC(C)=C2[C@H]1[C@H](C)CC[C@H]2/C=C(\C)C(=O)O
inactive: outcome [4] | outcome [5] | Potency [6] | outcome [7] | outcome [8] | outcome [9] | outcome [10]

CC(=O)O[C@H]1C(=O)[C@@]2(C)[C@H]([C@H](OC(=O)c3ccccc3)[C@]3(O)C[C@H](OC(=O)[C@H](O)[C@@H](NC(=O)c4ccccc4)c4ccccc4)C(C)=C1C3(C)C)[C@]1(OC(C)=O)CO[C@@H]1C[C@@H]2O
inactive: Potency [2] > 46 µM | Potency [3] > 46 µM | outcome [4]

COc1ccc(C[C@H](N)C(=O)N[C@@H]2[C@H](O)[C@H](n3cnc4c(N(C)C)ncnc43)O[C@@H]2CO)cc1
inactive: Potency [2] > 20.6 µM | Potency [3] > 20.6 µM | outcome [4]

O=C1NC(=O)C(c2cn(-c3ccccc3)nc2-c2ccc(F)cc2)N1 (stereo unspecified)
inactive: outcome [1] | Potency [2] > 20.6 µM
